Results as given in PubChem BioAssay AID1159580 (chemical genetic matrix, 2015).
The campaign covered roughly 5,500 compounds. About 2,000 (36%) were called active. Another 18% or so got no clear call; they are omitted. Cut-off read from the data, not from the text of the source: active = normalized growth mostly below about 0.91 (no sharp cut-off); inconclusive = no clear call, values can overlap the other calls; inactive = mostly above about 0.92. The list shows a part of the results.

Test: chemical genetic growth profiling, strain panel (AID 1159580);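 note: tested at 20 µM; growth read once vehicle control cultures reached saturation at 30 °C; 1 = growth at the plate median or of vehicle wells; lower values mean less growth of the strain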
Conditions: growth OD

Measured: normalized growth

Oc1cccc2cccnc12
active: S. cerevisiae deletion strains, locus YKL009W, strain mrt4, active compounds read low 0.741 | S. cerevisiae deletion strains, locus YKL068W, active compounds read low 0.0531 | S. cerevisiae deletion strains, locus YKL085W, strain MDH1 (second series), active compounds read low 0.0521 | S. cerevisiae deletion strains, locus YKL085W, strain MDH1, active compounds read low 0.0521 | S. cerevisiae deletion strains, locus YKL160W, strain elf1, active compounds read low 0.0679 | S. cerevisiae deletion strains, locus YKL190W, strain CNB1, active compounds read low 0.0517 | S. cerevisiae deletion strains, locus YKR001C, strain vps1, active compounds read low 0.0622 | S. cerevisiae deletion strains, locus YKR026C, strain gcn3, active compounds read low 0.356 | S. cerevisiae deletion strains, locus YKR091W, strain srl3, active compounds read low 0.5 | S. cerevisiae deletion strains, locus YLL001W, strain dnm1, active compounds read low 0.0604 | S. cerevisiae deletion strains, locus YLL026W, active compounds read low 0.0573 | S. cerevisiae deletion strains, locus YLL041C, strain sdh2, active compounds read low 0.132 | S. cerevisiae deletion strains, locus YLR027C, strain aat2, active compounds read low 0.0569 | S. cerevisiae deletion strains, locus YLR039C, strain RIC1, active compounds read low 0.0939 | S. cerevisiae deletion strains, locus YLR058C, strain SHM2, active compounds read low 0.786 | S. cerevisiae deletion strains, locus YLR102C, strain apc9, active compounds read low 0.0613 | S. cerevisiae deletion strains, locus YLR221C, strain rsa3, active compounds read low 0.0643 | S. cerevisiae deletion strains, locus YLR258W, strain gsy2, active compounds read low 0.0623 | S. cerevisiae deletion strains, locus YLR262C, strain YPT6 (second series), active compounds read low 0.0792 | S. cerevisiae deletion strains, locus YLR262C, strain YPT6, active compounds read low 0.124 | S. cerevisiae deletion strains, locus YLR268W, strain sec22, active compounds read low 0.0693 | S. cerevisiae deletion strains, locus YLR320W, strain mms22, active compounds read low 0.0884 | S. cerevisiae deletion strains, locus YLR330W, strain CHS5, active compounds read low 0.0553 | S. cerevisiae deletion strains, locus YLR342W, strain FKS1 (second series), active compounds read low 0.0627 | S. cerevisiae deletion strains, locus YLR342W, strain FKS1, active compounds read low 0.0636 | S. cerevisiae deletion strains, locus YLR357W, strain rsc2, active compounds read low 0.117 | S. cerevisiae deletion strains, locus YLR370C, strain arc18, active compounds read low 0.0611 | S. cerevisiae deletion strains, locus YLR371W, strain rom2, active compounds read low 0.0611 | S. cerevisiae deletion strains, locus YLR384C, strain iki3, active compounds read low 0.0615 | S. cerevisiae deletion strains, locus YLR418C, strain cdc73, active compounds read low 0.0961 | S. cerevisiae deletion strains, locus YML016C, strain PPZ1, active compounds read low 0.0529 | S. cerevisiae deletion strains, locus YML032C, strain rad52, active compounds read low 0.385 | S. cerevisiae deletion strains, locus YML120C, strain ndi1, active compounds read low 0.0583 | S. cerevisiae deletion strains, locus YML124C, strain tub3, active compounds read low 0.0625 | S. cerevisiae deletion strains, locus YMR058W, strain fet3, active compounds read low 0.0576 | S. cerevisiae deletion strains, locus YMR078C, strain ctf18, active compounds read low 0.553 | S. cerevisiae deletion strains, locus YMR125W, strain sto1, active compounds read low 0.0733 | S. cerevisiae deletion strains, locus YMR129W, active compounds read low 0.0569 | S. cerevisiae deletion strains, locus YMR205C, strain PFK2, active compounds read low 0.214 | S. cerevisiae deletion strains, locus YMR223W, strain ubp8, active compounds read low 0.0625 | S. cerevisiae deletion strains, locus YMR231W, strain pep5, active compounds read low 0.0683 | S. cerevisiae deletion strains, locus YMR307W, strain GAS1, active compounds read low 0.108 | S. cerevisiae deletion strains, locus YNL067W, strain RPL9B, active compounds read low 0.0496 | S. cerevisiae deletion strains, locus YNL071W, strain lat1, active compounds read low 0.0618 | S. cerevisiae deletion strains, locus YNL209W, strain ssb2, active compounds read low 0.0612 | S. cerevisiae deletion strains, locus YNL233W, strain BNI4, active compounds read low 0.0522 | S. cerevisiae deletion strains, locus YNL248C, strain rpa49, active compounds read low 0.0751 | S. cerevisiae deletion strains, locus YNL250W, strain rad50, active compounds read low 0.0636 | S. cerevisiae deletion strains, locus YNL271C, strain bni1, active compounds read low 0.0611 | S. cerevisiae deletion strains, locus YNL298W, strain CLA4, active compounds read low 0.0629 | S. cerevisiae deletion strains, locus YNL307C, strain MCK1, active compounds read low 0.0661 | S. cerevisiae deletion strains, locus YNL322C, strain KRE1 (second series), active compounds read low 0.0706 | S. cerevisiae deletion strains, locus YNL322C, strain KRE1, active compounds read low 0.0518 | S. cerevisiae deletion strains, locus YNR049C, strain mso1, active compounds read low 0.0568 | S. cerevisiae deletion strains, locus YNR052C, strain pop2, active compounds read low 0.749 | S. cerevisiae deletion strains, locus YOL006C, strain TOP1, active compounds read low 0.113 | S. cerevisiae deletion strains, locus YOL147C, strain pex11, active compounds read low 0.127 | S. cerevisiae deletion strains, locus YOR001W, strain rrp6, active compounds read low 0.0671 | S. cerevisiae deletion strains, locus YOR061W, strain CKA2, active compounds read low 0.0507 | S. cerevisiae deletion strains, locus YOR069W, strain VPS5, active compounds read low 0.0519 | S. cerevisiae deletion strains, locus YOR070C, strain gyp1, active compounds read low 0.0577 | S. cerevisiae deletion strains, locus YOR080W, strain dia2, active compounds read low 0.0646 | S. cerevisiae deletion strains, locus YOR083W, strain WHI5, active compounds read low 0.167 | S. cerevisiae deletion strains, locus YOR106W, strain vam3, active compounds read low 0.0652 | S. cerevisiae deletion strains, locus YOR136W, strain idh2, active compounds read low 0.0689 | S. cerevisiae deletion strains, locus YOR144C, strain elg1, active compounds read low 0.712 | S. cerevisiae deletion strains, locus YOR184W, strain ser1, active compounds read low 0.0694 | S. cerevisiae deletion strains, locus YOR265W, strain rbl2, active compounds read low 0.0565 | S. cerevisiae deletion strains, locus YOR270C, strain vph1, active compounds read low 0.0934 | S. cerevisiae deletion strains, locus YOR290C, strain snf2, active compounds read low 0.0963 | S. cerevisiae deletion strains, locus YOR316C, strain cot1, active compounds read low 0.0587 | S. cerevisiae deletion strains, locus YPL051W, strain arl3, active compounds read low 0.063 | S. cerevisiae deletion strains, locus YPL055C, strain LGE1, active compounds read low 0.0702 | S. cerevisiae deletion strains, locus YPL078C, strain atp4, active compounds read low 0.0642 | S. cerevisiae deletion strains, locus YPL106C, strain sse1, active compounds read low 0.104 | S. cerevisiae deletion strains, locus YPL240C, strain hsp82, active compounds read low 0.112 | S. cerevisiae deletion strains, locus YPL241C, strain CIN2, active compounds read low 0.0551 | S. cerevisiae deletion strains, locus YPR119W, strain clb2, active compounds read low 0.0623 | S. cerevisiae deletion strains, locus YPR141C, strain kar3, active compounds read low 0.0649 | S. cerevisiae deletion strains, locus YPR163C, strain tif3, active compounds read low 0.0763 | S. cerevisiae deletion strains, locus YPR167C, strain met16, active compounds read low 0.0614 | S. cerevisiae deletion strains, strain wtn01, active compounds read low 0.0583 | S. cerevisiae strains, strain wild type, active compounds read low 0.0541
inactive: S. cerevisiae deletion strains, locus YLR113W, strain HOG1, active compounds read low 1.04 | S. cerevisiae deletion strains, locus YNL183C, strain NPR1, active compounds read low 0.919 | S. cerevisiae deletion strains, locus YOL012C, strain htz1 0.214 | S. cerevisiae deletion strains, locus YOR231W, strain MKK1, active compounds read low 0.916 | S. cerevisiae deletion strains, locus YPL256C, strain CLN2, active compounds read low 0.971
